# According to the supplement of paper PMC12645437, “Orthogonal IMiD-Degron Pairs Induce Selective Protein Degradation in Cells” (ACS Chemical Biology, 2025):
# In all, about 8,300 sequences were measured (“log2 fold change of degron read counts, EGFP-low vs EGFP+ sorted cells (limma voom), compound-induced degradation”: median about -1.1, highest 2% from about 3.2 on). The list comes from a sample in which the highest values are over-represented; it also holds similar and randomly drawn sequences.
# T1: CRBN, Q96SW2
# T1 chain: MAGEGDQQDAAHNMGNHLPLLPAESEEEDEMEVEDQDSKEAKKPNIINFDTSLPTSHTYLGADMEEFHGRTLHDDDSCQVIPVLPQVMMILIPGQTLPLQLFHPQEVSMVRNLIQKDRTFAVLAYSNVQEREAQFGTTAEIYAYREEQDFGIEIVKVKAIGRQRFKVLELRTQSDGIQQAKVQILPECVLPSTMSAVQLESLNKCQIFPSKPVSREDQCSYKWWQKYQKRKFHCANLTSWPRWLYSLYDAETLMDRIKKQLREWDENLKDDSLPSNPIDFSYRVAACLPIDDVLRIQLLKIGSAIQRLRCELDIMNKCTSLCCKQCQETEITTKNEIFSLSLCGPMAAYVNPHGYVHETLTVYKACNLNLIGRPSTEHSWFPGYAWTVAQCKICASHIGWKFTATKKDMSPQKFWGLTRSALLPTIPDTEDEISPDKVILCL
# Biological target: T1, CRBN, Q96SW2
# Test: log2 fold change of degron read counts, EGFP-low vs EGFP+ sorted cells (limma voom), compound-induced degradation; higher = more compound-induced degradation of the degron-EGFP fusion; degrons are variants of IKZF1/3 zinc finger 2; compound dose not given here
# Conditions: Jurkat, 18 h
# [1] = compound: compound 19 (5-tert-butyl-thalidomide)
# [2] = compound: compound 22 (5-morpholino-thalidomide)
# [3] = compound: compound 33 (diphenyl IMiD analogue)
# 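Also: pooled lentiviral library of zinc finger degron-EGFP fusions in mCherry-positive Jurkat cells, FACS-sorted after compound exposure, with degron abundance counted by next-generation sequencing.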
Sequence,log2 fold change of degron read counts [1],log2 fold change of degron read counts [2],log2 fold change of degron read counts [3],log2 fold change of degron read counts (compound: thalidomide)
"FFCPICGHDFTQKGNLLRHIKL [46F_47F_49P_50I_52G_53H_54D_55F_67L_, Q9UKT9]",-2.5,-3.06,-2.39,-2.25
"FLCEICGAYFTQKGNLLRHIKL [46F_47L_49E_50I_52G_53A_54Y_55F_67L_, Q9UKT9]",0.402,-0.763,0.888,1.03
"FMCNICGAPFTQKGNLLRHIKL [46F_47M_49N_50I_52G_53A_54P_55F_67L_, Q9UKT9]",2.52,3.05,3.24,2.42
"FACNICGAPFTQKGNLLRHIKL [46F_47A_49N_50I_52G_53A_54P_55F_67L_, Q9UKT9]",3,2.25,0.28,1.19
"FHCNQCGAPFTQKGNLLRHIKL [46F_47H_49N_50Q_52G_53A_54P_55F_67L_, Q9UKT9]",-0.273,-1.39,-1.33,-1.72
"FHCNICGAPFTQKGNLLRHIKL [46F_47H_49N_50I_52G_53A_54P_55F_67L_, Q9UKT9]",3.64,3.01,1.94,1.11
"FQCNICGAPFTQKGNLLRHIKL [46F_47Q_49N_50I_52G_53A_54P_55F_67L_, Q9UKT9]",2.35,3.09,1.74,3.71
"FDCNICGAPFTQKGNLLRHIKL [46F_47D_49N_50I_52G_53A_54P_55F_67L_, Q9UKT9]",0.00765,0.55,-0.25,0.701
"FSCNICGAPFTQKGNLLRHIKL [46F_47S_49N_50I_52G_53A_54P_55F_67L_, Q9UKT9]",2.52,2.26,1.18,1.71
"FKCNICGAPFTQKGNLLRHIKL [46F_47K_49N_50I_52G_53A_54P_55F_67L_, Q9UKT9]",1.75,0.553,-1.66,1.84
"FFCNICGAPFTQKGNLLRHIKL [46F_47F_49N_50I_52G_53A_54P_55F_67L_, Q9UKT9]",3.82,3.29,1.81,0.893
"FWCEICGRFFTQKGNLLRHIKL [46F_47W_49E_50I_52G_53R_54F_55F_67L_, Q9UKT9]",1.04,1.16,0.269,-0.94
"FVCNQCGHRFTQKGNLLRHIKL [46F_47V_49N_50Q_52G_53H_54R_55F_67L_, Q9UKT9]",-2.83,-3,-2.59,-2.33
"FWCPICGHTFTQKGNLLRHIKL [46F_47W_49P_50I_52G_53H_54T_55F_67L_, Q9UKT9]",-1.68,-1.6,-1.41,-2.18
"FVCEQCGADFTQKGNLLRHIKL [46F_47V_49E_50Q_52G_53A_54D_55F_67L_, Q9UKT9]",-3.51,-2.64,-2.37,-2.14
"FCCNICGAKFTQKGNLLRHIKL [46F_47C_49N_50I_52G_53A_54K_55F_67L_, Q9UKT9]",1.13,0.951,-1.32,1.19
"FKCPICGRAFTQKGNLLRHIKL [46F_47K_49P_50I_52G_53R_54A_55F_67L_, Q9UKT9]",-2.37,-1.6,-2.65,-0.307
"FCCNVCGAAFTQKGNLLRHIKL [46F_47C_49N_50V_52G_53A_54A_55F_67L_, Q9UKT9]",0.855,0.945,0.918,0.447
"FMCEVCGAAFTQKGNLLRHIKL [46F_47M_49E_50V_52G_53A_54A_55F_67L_, Q9UKT9]",2.23,2.48,2.75,2.28
"FWCEVCGAAFTQKGNLLRHIKL [46F_47W_49E_50V_52G_53A_54A_55F_67L_, Q9UKT9]",3.39,3.9,2.77,1.54
"FGCEVCGAAFTQKGNLLRHIKL [46F_47G_49E_50V_52G_53A_54A_55F_67L_, Q9UKT9]",2.88,2.24,1.96,1.02
"FNCEVCGAAFTQKGNLLRHIKL [46F_47N_49E_50V_52G_53A_54A_55F_67L_, Q9UKT9]",3.07,1.6,0.0337,0.576
"FWCNVCGAAFTQKGNLLRHIKL [46F_47W_49N_50V_52G_53A_54A_55F_67L_, Q9UKT9]",1.25,2.85,1.15,-0.34
"FQCEVCGAAFTQKGNLLRHIKL [46F_47Q_49E_50V_52G_53A_54A_55F_67L_, Q9UKT9]",2.72,3.34,2.22,3.65
"FYCPVCGAAFTQKGNLLRHIKL [46F_47Y_49P_50V_52G_53A_54A_55F_67L_, Q9UKT9]",2.93,2.85,2.36,0.969
"FYCNVCGAAFTQKGNLLRHIKL [46F_47Y_49N_50V_52G_53A_54A_55F_67L_, Q9UKT9]",1.57,2.01,1.33,-0.954
"FCCEVCGAAFTQKGNLLRHIKL [46F_47C_49E_50V_52G_53A_54A_55F_67L_, Q9UKT9]",3.57,2.96,2.1,2.35
"FYCEVCGAAFTQKGNLLRHIKL [46F_47Y_49E_50V_52G_53A_54A_55F_67L_, Q9UKT9]",3.87,3.7,2.98,1.8
"FHCEVCGAAFTQKGNLLRHIKL [46F_47H_49E_50V_52G_53A_54A_55F_67L_, Q9UKT9]",3.08,2.89,1.84,0.737
